This passage reports B-score and outcome results from PubChem BioAssay AID488975 (Johns Hopkins Ion Channel Center, 2010).

Structures are written as SMILES. Among all 310,000 compounds or so, about 2,600 (0.84%) were called active.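 The calls were made as follows: active = B-score over 3 SD under the library average, and starting fluorescence ratio not unusually high; inactive = the rest.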 The list comes from a sample in which actives are over-represented; it also holds similar structures and randomly drawn compounds. More than one record can exist for a structure, and the calls need not agree.

The target in this assay is High affinity choline transporter 1 (Homo sapiens) (UniProt Q9GZV3). Description: inhibits the human high affinity choline transporter (AID 488975).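 As to B-score: choline stimulus applied at its EC90 after an EC20 pre-addition; B-score computed on integrated fluorescence ratio after choline addition.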 The settings on record: CHT-expressing cells, membrane potential dye, choline response, at 10 µM; active compounds read low.
Chain of High affinity choline transporter 1 (Homo sapiens) (Q9GZV3 whole entry, looked up): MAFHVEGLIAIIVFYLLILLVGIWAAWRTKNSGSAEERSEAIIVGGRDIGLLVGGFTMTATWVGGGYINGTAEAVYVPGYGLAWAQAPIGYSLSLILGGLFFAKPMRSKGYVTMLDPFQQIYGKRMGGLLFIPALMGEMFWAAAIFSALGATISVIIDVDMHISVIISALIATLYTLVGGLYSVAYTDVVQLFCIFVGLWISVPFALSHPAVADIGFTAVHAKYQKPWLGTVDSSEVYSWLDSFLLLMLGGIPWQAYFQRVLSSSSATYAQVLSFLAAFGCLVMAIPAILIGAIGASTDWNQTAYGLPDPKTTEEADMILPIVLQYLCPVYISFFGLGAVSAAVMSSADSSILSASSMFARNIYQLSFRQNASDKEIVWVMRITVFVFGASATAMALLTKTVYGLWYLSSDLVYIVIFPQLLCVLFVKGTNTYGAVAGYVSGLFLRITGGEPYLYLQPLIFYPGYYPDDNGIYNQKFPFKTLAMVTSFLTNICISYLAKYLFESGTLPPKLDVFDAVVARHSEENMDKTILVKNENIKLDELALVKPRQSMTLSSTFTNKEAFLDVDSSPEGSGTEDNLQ
As to `CCc1ccc(C(=O)NNC(=O)C2CCN(c3ncnc4sc(C)c(C)c34)CC2)cc1`, the B-score entry is “inactive”.

As for `CCC(C)NC(=O)c1ccc(N2CCC3(CC2)OCCO3)c([N+](=O)[O-])c1` (centres undefined), the B-score result is “inactive”.

For `Cc1cccc(-n2ncc(Cl)c(Cl)c2=O)c1`, the B-score was -6.46 (active).

For `CCOc1ccc(CCNC(=O)COC(=O)C2CCN(c3ccc(C(F)(F)F)cn3)CC2)cc1OCC`, the B-score result is “inactive”.

Turning to `CC(=O)OCCOCn1cnn2c(=O)c(Br)c(C)nc12`, the B-score was -5.09 (active).

Consider `CCN(CC)c1ccc(/C=N/NC(=O)CNC(=O)c2cccnc2)cc1`, for which the B-score entry is “inactive”.

`Cc1ccc(NC(=O)CN2CCc3ccccc3C2)cc1C`: the B-score result was “inactive”.

On to `COc1ccc2c(c1)OC(O)(C(F)(F)C(F)F)CC2=O` (centres undefined), for which the B-score was -5.18 (active).

With `CCOC(=O)C1C(c2ccc(Cl)cc2)NC(=S)NC1(O)C(F)(F)F` (centres undefined), the B-score result is “inactive”.

As for `O=S(=O)(c1cccc(-c2cn3ccccc3n2)c1)N1CCCC1`, the B-score entry was “inactive”.

On to `O=C1/C(=C/c2ccc(F)cc2)SC(=S)N1CCCC(=O)N1CCCCC1CCO` (centres undefined), for which the B-score result was “inactive”.

Take `Cc1cccc(NC(=O)c2cccc(S(=O)(=O)N3CCCC3)c2)n1`: the B-score entry is “inactive”.

Take `C/C(=N\NC(=O)c1cccc(N2CCCC2=O)c1)c1ccc(N)cc1`: the B-score result was “inactive”.

On to `C#CCOCCOCCOCCNc1nc(N2CCN(C(=O)Cn3cc(CCCCN)nn3)CC2)nc(N2CCN(C(=O)[C@H](CCCCN)n3cc(CCC(=O)O)nn3)CC2)n1`, for which the B-score entry is “inactive”.

In the case of `CCC(C(=O)N1CCOCC1)n1c(C(=O)OC)cc2occc21` (centres undefined), the B-score was -6.51 (active).

`O=C(CNC(=O)c1ccccc1Br)NCCSc1ccc(Br)cc1`: the B-score result was “inactive”.

On to `Cc1c2cnn(CC(=O)NCCCN3CC(C)CC(C)C3)c(=O)c2c(C)n1Cc1ccc(Cl)cc1` (centres undefined), for which the B-score entry is “inactive”.

In the case of `COCCNc1nc(-n2nc(C)cc2C)nc2sc3c(c12)CCCC3`, the B-score was -4.98 (active).

For `O=[N+]([O-])c1ncc(Br)cc1Nc1ccccc1`, the B-score result is “inactive”.

Regarding `Cc1ccc(NNC(=O)c2c(F)cccc2Cl)cc1Cl`, the B-score entry was “inactive”.

Turning to `O=C(CCN1CCN(C/C=C/c2ccccc2)CC1)Nc1cccc(F)c1`, the B-score entry is “inactive”.

Turning to `COc1ccc(C(=O)c2c(C)oc3cc([N+](=O)[O-])c(O)c([N+](=O)[O-])c23)cc1`, the B-score entry was “inactive”.

In the case of `O=C(NCCCn1ccnc1)c1ccccc1F`, the B-score entry was “inactive”.

As to `CC(C)CC(=O)Nc1nnc(S(=O)(=O)N(C)c2ccc(Cl)cc2)s1`, the B-score entry was “inactive”.

`O=C(Nc1ccccc1C(=O)NCCCn1ccnc1)c1ccc(Cl)cc1Cl`: the B-score is -5.25 (active).

As to `O=C(O/N=C(/c1ccccc1)c1ccncc1)c1ccccc1[N+](=O)[O-]`, the B-score was -5.03 (active).

For `O=C(NCc1ccccn1)Nc1ccc(Cl)cc1`, the B-score entry is “inactive”.

Consider `CC(=O)c1c(C)[nH]c(C(=O)COC(=O)CCOc2ccc(C)cc2)c1C`, for which the B-score entry is “inactive”.

Take `CCN(C(=O)CSc1nnnn1-c1ccccc1OC)C1CCS(=O)(=O)C1` (centres undefined): the B-score result is “inactive”.

`O=C(NCC(c1ccco1)N1CCc2ccccc2C1)c1ccccc1Cl` (centres undefined): the B-score result is “inactive”.

`Cc1ccc(C(=O)Nc2ccc3c(c2)OCO3)cc1S(=O)(=O)N1CCCCC1`: the B-score entry is “inactive”.

As for `COc1ccc(C(=O)NC(=S)NNC(=O)c2c(-c3ccccc3)noc2C)cc1`, the B-score result was “inactive”.

Consider `CCOC(=O)c1nnn2c3ccccc3c(=O)n(C)c12`, for which the B-score result was “inactive”.

For the compound `CC(C)(C)C(=O)/C(C#N)=C/c1ccc(O)cc1`, the B-score was -5.45 (active).

For the compound `O=C(NNC(=O)c1ccc(Cl)cc1Cl)c1cccs1`, the B-score result is “inactive”.

`Cc1ccc(C(=O)NNC(=O)C(C)Oc2ccc3ccccc3c2)o1` (centres undefined): the B-score entry is “inactive”.

Take `CCN1C(=O)[C@H]2[C@@H](c3ccc(-c4ccc(F)cc4)cc3)N[C@@](Cc3ccccc3)(C(=O)OC)[C@H]2C1=O`: the B-score result was “inactive”.

With `CC1CCN(C(=O)CN(c2ccc(Oc3ccccc3)cc2)S(C)(=O)=O)CC1`, the B-score is -5.53 (active).

Turning to `O=S(=O)(O)Oc1c[nH]c2ccccc12`, the B-score entry was “inactive”.

With `CCCCCCCN=C(C)c1ccccc1O`, the B-score entry was “inactive”.

Regarding `Cc1cccc(N(C)C(=O)CN2C(=O)COc3ccc(S(=O)(=O)N4CCCCCC4)cc32)c1`, the B-score is -6.38 (active).

For the compound `O=C(NCCCc1ccccc1)C(=O)NCC1OCCN1S(=O)(=O)c1ccccc1` (centres undefined), the B-score result was “inactive”.

Consider `CC(=O)N1CCN(C(=O)c2cc(-c3ccc(C)o3)nc3ccccc23)CC1`, for which the B-score entry was “inactive”.

On to `COc1ccc(NC(=O)CN(C)C(=O)c2cccc(S(=O)(=O)N3CCN(c4ccccc4)CC3)c2)cc1`, for which the B-score entry was “inactive”.

For the compound `COc1ccc(S(=O)(=O)N2CCOC23CCN(S(=O)(=O)c2ccc([N+](=O)[O-])cc2)CC3)cc1`, the B-score result is “inactive”.

On to `CC1(C)SC2C(NC(=O)COc3ccccc3)C(=O)N2C1C(=O)O` (centres undefined), for which the B-score was -6.15 (active) and the result was inactive.

For `CC1(C)S[C@@H]2[C@H](N=CN3CCCCCC3)C(=O)N2[C@H]1C(=O)O`, the B-score entry was “inactive”.

For `COc1ccc(C(=NN)c2ccc(OC)cc2)cc1`, the B-score entry was “inactive”.

Take `NC1=NC(c2ccc([N+](=O)[O-])cc2)N(c2ccc(F)cc2)C(N)=N1` (centres undefined): the B-score result is “inactive”.

Consider `Cc1ccc(NNC(=O)c2cccs2)cc1Cl`, for which the B-score is -4.98 (active).

For `O=C(O)c1ccc(/C=C2\SC(=S)N(NC(=O)c3ccc(Br)cc3)C2=O)cc1`, the B-score was -5.15 (active).

Consider `Cc1ccc(C(=O)NNC(=O)c2ccncc2)cc1S(=O)(=O)N1CCCCC1`, for which the B-score result is “inactive”.

Regarding `O=C(CCCN1C(=O)/C(=C\c2ccccc2)SC1=S)Nc1ccccc1O`, the B-score result is “inactive”.

On to `O=C(Nc1ccc2ccccc2c1)/C(=C/c1cccc(Br)c1)NC(=O)c1ccco1`, for which the B-score entry is “inactive”.

Turning to `COc1cccc(N2CC(NC(=O)c3ccc4ccccc4c3)CC2=O)c1` (centres undefined), the B-score result is “inactive”.

Consider `COc1cc(C(=O)N2CCN(C/C=C/c3ccccc3)CC2)cc(OC)c1C`, for which the B-score result was “inactive”.

For `COc1cc2ccccc2cc1C(=O)Nc1ccc(S(=O)(=O)Nc2cc(C)on2)cc1`, the B-score was -5.68 (active).

For the compound `CN(/N=C/c1ccccc1)C(=S)c1ccccc1`, the B-score entry was “inactive”.

Take `CN1CCN(NC(=O)c2ccc(S(=O)(=O)N3CCCCCC3)cc2)CC1`: the B-score entry is “inactive”.

As for `COc1ccc(S(=O)(=O)N2CCCCC2)cc1NC(=O)C1CC(=O)N(c2ccc3c(c2)OCCO3)C1` (centres undefined), the B-score entry was “inactive”.

Turning to `CC(C)C[C@H](CO)Nc1nc(N(C)c2cccc(Cl)c2)c2ncn(C(C)C)c2n1`, the B-score entry is “inactive”.

In the case of `CC1CN(S(=O)(=O)c2ccc(C(=O)NN3CCN(C)CC3)cc2)CC(C)O1` (centres undefined), the B-score is -5.14 (active).

`CN(Cc1ccccc1)CC(O)COc1ccc(CNCc2cc3ccccc3s2)cc1` (centres undefined): the B-score is -5.57 (active).

For `O=C(Cn1nc(C(F)(F)F)c2c1CCC2)NCc1ccc(F)cc1`, the B-score is -6.14 (active).

As for `CC1(C)CC(=O)c2sc(N)nc2C1`, the B-score result is “inactive”.

For `N#CC1(NC(=O)COC(=O)CSc2ccc(F)cc2)CCCCC1`, the B-score result is “inactive”.

As to `Cc1onc(-c2ccccc2Cl)c1C(=O)OCc1nnc(-c2ccccc2)o1`, the B-score entry was “inactive”.

With `Cc1ccc2nc(Nc3ccccc3)cc(C)c2c1`, the B-score is -8.75 (active).

`CC1(C)CC(=O)c2ccc(O)cc2O1`: the B-score result is “inactive”.

In the case of `Cc1c(NC(=S)Nc2ccccc2)c(=O)n(-c2ccccc2)n1C`, the B-score result is “inactive”.

`CCOc1cc(C(=O)Nc2ccc(S(=O)(=O)Nc3cnc4ccccc4n3)cc2)cc(OCC)c1OCC`: the B-score entry is “inactive”.

On to `CCCN(CC(=O)Nc1ccccc1OC)C(=O)CCC(=O)c1ccc(F)cc1`, for which the B-score entry was “inactive”.

As to `COc1ccc(/C=C2\SC(=O)N(CCC(=O)NCCCn3ccnc3)C2=O)cc1`, the B-score entry was “inactive”.

Regarding `COc1ccc(C(=O)NCC(c2ccco2)N2CCc3ccccc32)cc1OC` (centres undefined), the B-score result was “inactive”.

Turning to `Cc1ccc(CNC(=O)C(=O)c2cn(CC(=O)N3CCCC3)c3ccccc23)cc1`, the B-score entry is “inactive”.

With `Cc1c(NC(=O)C(C)OC(=O)c2c3c(nc4ccccc24)CCC(C)C3)c(=O)n(-c2ccccc2)n1C` (centres undefined), the B-score entry is “inactive”.

Turning to `CCCCCC(=O)N1CCN(S(=O)(=O)c2ccc3c(c2)OCCCO3)CC1`, the B-score entry was “inactive”.

Turning to `Cc1ccc2nc(Nc3ccccc3O)nc(-c3ccccc3)c2c1`, the B-score entry is “inactive”.

For `COc1ccc(N2CCN(C(=O)COC(=O)c3cccc(S(=O)(=O)Nc4ccccc4OC)c3)CC2)cc1`, the B-score entry is “inactive”.

Consider `O=C(NCCC1CCCCN1S(=O)(=O)c1ccc(F)cc1)C(=O)NC1CC1` (centres undefined), for which the B-score entry is “inactive”.

For `Cc1ccc([N+](=O)[O-])cc1S(=O)(=O)N1CCCN(C)CC1`, the B-score entry was “inactive”.

With `CCN(CC)C(=O)CC(c1ccc2c(c1)OCO2)c1c(OC)cc(OC)c2c(-c3ccccc3)cc(=O)oc12` (centres undefined), the B-score entry is “inactive”.

`C/C(=N\Nc1nc2ccccc2[nH]1)c1cccs1`: the B-score is -6.15 (active).

For `CN(C)Cc1c(C(=O)N/N=C/c2ccccc2OCc2ccc(F)cc2)nnn1-c1nonc1N`, the B-score entry is “inactive”.

In the case of `COCCOC1CCN(C(=O)c2ccc(OC)c(OC3CCN(C(C)C)CC3)c2)CC1`, the B-score entry was “inactive”.

For the compound `[O-][n+]1ccc(OCc2ccccc2)cc1`, the B-score result was “inactive”.

Take `COc1ccc(-c2cc(C(=O)N/N=C/c3cccnc3)c3ccccc3n2)c(OC)c1`: the B-score result is “inactive”.

As to `Cc1ccc(NS(=O)(=O)c2ccc(F)cc2)nc1`, the B-score result was “inactive”.

For the compound `CC1CCCCN1CCCNC(=O)Cn1ncc2c([nH]c3ccccc32)c1=O` (centres undefined), the B-score result was “inactive”.

As for `COc1ccccc1CNC(=O)CCn1c(=O)sc2ccccc21`, the B-score result was “inactive”.

Consider `C=CCn1cnc2scc(-c3ccccc3)c2c1=O`, for which the B-score entry was “inactive”.

Take `COC(=O)C(C(=O)Nc1cccc(Cl)c1C)C1CCCC1` (centres undefined): the B-score was -5.46 (active).

In the case of `COc1ccc2oc(C(=O)OCC(=O)N(CC(C)C)c3c(N)n(Cc4ccccc4)c(=O)[nH]c3=O)c(C)c2c1`, the B-score result is “inactive”.

Consider `COc1ccc(S(=O)(=O)NCc2cccnc2)cc1NC(=O)c1ccc(C)cc1`, for which the B-score entry is “inactive”.

In the case of `CC1(c2ccccc2)NC(=O)N(CC(=O)Nc2cc(Cl)ccc2N2CCOCC2)C1=O` (centres undefined), the B-score result is “inactive”.

Turning to `O=C(Nc1ncccc1O)c1ccc(C(=O)c2ccccc2)cc1`, the B-score result is “inactive”.

`O=C(Nc1ccccc1N1CCCC1)c1ccc(F)c(S(=O)(=O)N2CCOCC2)c1`: the B-score entry was “inactive”.

In the case of `CCn1c(SCC(=O)Nc2ccc(OC)c(OC)c2)nnc1-c1c[nH]c2ccccc12`, the B-score entry was “inactive”.
